Hits are enriched below; roughly 19% of the tested compounds scored in any of these assays.
TDP1 cell noCPT – qHTS for Inhibitors of human tyrosyl-DNA phosphodiesterase 1 (TDP1): qHTS in cells in absence of CPT; DT40 Tdp1-/- hTDP1 cells, no CPT, ATP luminescence, 48 h; Potency, µM (top dose mostly 46.2 µM), for the others: at the top dose activity change, negative = growth inhibition, hits mostly inhibitors; actives 15% (n = 420,000); also: potency is read from the fitted curve at half-maximal effect; % is scaled to controls: 0 for no effect and ±100 for the full control effect; nearly all actives have a fitted effect of over 55% in size
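A cellular qHTS used chicken DT40 cells lacking endogenous Tdp1 but carrying stably transfected human TDP1. Compounds were applied without camptothecin, and cell growth kinetics were judged by ATP-dependent luminescence after ≥48 hr.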
HepG2 tox – kills HepG2 cells in TGF-b inhibitor counter-screen; actives 0.76% (n = 410,000); Potency, µM (doses to about 46.1 µM), without a hit: at the top dose activity change, negative = cytotoxicity, hits mostly cytotoxic; HepG2 CAGA-GFP viability, ATP luminescence, 18 h; AID 588856; also: potency is read from the fitted curve at half-maximal effect
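HepG2 CAGA-GFP cells (1000/well, DMEM with 1% FBS) received compound, then TGF-beta at 500 pg/mL final, and were incubated 18 hours at 37 degrees C. Viability was read by CellTiter-Glo luminescence. Media-only wells were set as complete cell-killing and DMSO as no toxicity.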
DT40 TDP1 CPT – DT40-hTDP1 cell growth loss with CPT. chicken DT40 Tdp1-/-;hTDP1 cells + 20 nM CPT, ATP luminescence, 48 h. Potency, µM (series often up to 46.2 µM), for the others: at the top dose activity change, negative = growth inhibition, hits mostly inhibitors. actives 12% (n = 420,000). AID 686979; also: potency is read from the fitted curve at half-maximal effect; % is scaled to controls: 0 for no effect and ±100 for the full control effect; nearly all actives have a fitted effect of over 55% in size
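Cell growth measured by CellTiter-Glo luminescence after a minimum 48 h, 37 C compound exposure with 20 nM CPT in Tdp1-knockout DT40 cells stably expressing hTDP1, seeded 400/well; qHTS titration format.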
TDP1 block – blocks human tyrosyl-DNA phosphodiesterase 1; actives 0.28% (n = 350,000); recombinant TDP1, AlphaScreen DNA substrate cleavage; Potency, µM (highest dose often 130 µM), for the others: at the top dose activity change, negative = inhibition, actives largely listed as inhibitors; AID 485290; Q9NUW8; also: potency is read from the fitted curve at half-maximal effect; % is scaled to controls: 0 for no effect and ±100 for the full control effect; nearly all actives have a fitted effect of over 40% in size
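Tdp1 1 nM final; 15 min RT w/ cpd; substrate 15 nM, 5 min; beads 10 ug/ml, 10 min; AlphaScreen read. Neg ctrl: no enzyme.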
IL-1B inflam inh – blocks inflammasome-driven IL-1 beta release. THP-1 LPS/ATP IL-1B secretion, AlphaLISA, 16 h; stronger effect = lower value. activity change, % at 57.5 µM. actives 4.7% (n = 360,000). AID 743279; in the data active = activity change below about -50%; inconclusive = mostly about -30% to -49%; also: % is scaled to controls: 0 for no effect and ±100 for the full control effect
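THP-1 cells pretreated 1 hr with compounds (up to 57.5 uM final), then stimulated with LPS (250 ng/mL final) plus ATP (1.25 mM final); secreted IL-1B measured by AlphaLISA after 16 hr, decreased signal indicating inhibition.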
TGFb SMAD3 inh – inhibitors of TGF-b signaling. HepG2 CAGA-GFP TGF-b/SMAD3 reporter, GFP fluorescence, 18 h; TGF-beta stimulated, 500 pg/mL final. Potency, µM (top dose mostly 46.1 µM), for inactives: at the top dose activity, negative = inhibition, actives largely listed as inhibitors. actives 1.2% (n = 410,000). AID 588855; also: potency is read from the fitted curve at half-maximal effect; % is scaled to controls: 0 for no effect and ±100 for the full control effect; nearly all actives have a fitted effect of over 65% in size
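Read-out: total well GFP (ex488/em500-530) summed from mean per-cell fluorescence. Cells: HEPG2 CAGA-GFP, 1% FBS DMEM, 18 h at 37 degrees C with 500 pg/mL final TGF-beta. Unstimulated wells served as the full-inhibition control; stimulated DMSO wells = 0%.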
Numbers without * were called inactive; ? = inconclusive; . = no result given; [ ] = remark or other dose. Unless noted, calls follow the shape of the dose curve; as a rule, active = well fitted curve in the direction sought with a large enough effect; inconclusive = small, poorly fitted or top-dose-only effect, or another doubt; inactive = no such curve, though single readings can be large; an effect the other way counts as inactive or inconclusive.

SMILES	TDP1 cell noCPT	HepG2 tox	DT40 TDP1 CPT	TDP1 block	IL-1B inflam inh	TGFb SMAD3 inh
COC(=O)NC/C=C\c1nc(CCCO)co1	.	.	.	-1%[21 µM]	.	.
CCc1nc2nc(C)cc(Nc3cc(C)ccc3C)n2n1	18µM*	-5%	?	8%	.	4%
CC1=C(c2ccc(C)c(C)c2)S(=O)(=O)N(Cc2ccc(C(=O)NCc3cccc(C)c3)cc2)C1=O	?	3%	?	3%	.	0%
CC1CCN(CCCCOc2cccc(C(C)C)c2)CC1	?	-28%	16µM*	.	-20	-3%
Cc1ccc(S(=O)(=O)NCC2CCC(C(=O)NCCCN3CCCC3=O)CC2)cc1 (centres undefined)	30%	-10%	-20%	3%	-11	5%
CCOc1ccc(-n2c(SCC(=O)NC(C)CC)nc3n[nH]c(C)c3c2=N)cc1 (centres undefined)	18µM*	-28%	?	-1%	-15	-23%
CCOc1ccc(CN2CCN(Cc3cnc(-c4ccccc4)s3)CC2CCO)cc1 (centres undefined)	21µM*	-20%	?	-2%	8	?
CCCN(CC(=O)Nc1ccc(C)cc1Br)CC(=O)Nc1ccc(F)c(F)c1F	18µM*	3%	?	-5%	-29	?
CC(=O)c1c(C)nn(CC(O)COc2ccc3ccccc3c2)c1C (centres undefined)	26µM*	-21%	?	6%	-14	1%
NC(=S)N/N=C1\c2ccccc2-c2c(C(=O)O)cccc21	-9%	0%	-8%	1%	5	9%
O=C(NCCc1nnc2n1CCN(Cc1ccc(F)c(F)c1)CC2)c1ccoc1	-17%	.	8%	.	.	.
COc1ccc(S(=O)(=O)N2CCCC(C(=O)NCc3ccncc3)C2)cc1 (centres undefined)	?	15%	?	4%	-13	-1%
Cc1ccc(S(=O)(=O)N(C)C)cc1NC(=O)c1cc(C(C)(C)C)nn1Cc1ccccc1	?	0%	23µM*	0%	-11	0%
COc1ccc(S(=O)(=O)c2cn(Cc3ccccc3)c3cc(N4CCCC4)c(F)cc3c2=O)cc1	5.2µM*	-9%	?	2%	.	-26%
Cc1ccccc1NC(=O)/C(C#N)=C\c1cc(C)n(-c2ccc(C(=O)O)cc2)c1C	-11%	-45%	-5%	.	-56*	23%
Cn1c(=O)c2c(SCC(=O)NCCc3ccccc3)nc(C3CC3)nc2n(C)c1=O	-1%	5%	-5%	1%	0	17%
COc1ccc(-c2nnc3n2N=C(c2ccc(OC)cc2OC)CS3)cc1	.	.	.	17%	.	.
O=C1Nc2ccc(Br)cc2C1Cc1ccccc1F (centres undefined)	5%	-14%	38%	1%	19	-30%
COc1ccc(OC)c(NC(=O)c2nnn(Cc3ccccc3C)c2N)c1	?	9%	?	9%	-19	15%
COc1ccc(NC(=O)c2sc3cc(C(F)(F)F)cnc3c2-c2cccs2)cc1	-11%	-2%	-26%	2%	-22	3%
CC(C)NS(=O)(=O)c1cc(C(F)(F)F)ccc1/C=C/C(=O)O	?	3%	?	.	.	-15%
C=CCNc1nc(Nc2ccc([N+](=O)[O-])cc2)nc(N2CCCC2)n1	?	-2%	15µM*	5%	-63*	-18%
c1ccc2c(c1)NCC1CCCN21 (centres undefined)	16µM*	0%	21µM*	.	15	0%
